# Assay results as given in PubChem BioAssay AID504444 (National Center for Advancing Translational Sciences (NCATS), 2011).
# Among all 360,000 compounds or so, about 7,500 (2.1%) were called active. Not shown: some 20% with an inconclusive outcome. The list comes from a sample in which actives are over-represented; it also holds similar structures and randomly drawn compounds. Values without a mark were called inactive. Calls follow the shape of the dose curve; as a rule, active = well fitted inhibition curve with a large enough effect; inconclusive = small, poorly fitted or top-dose-only effect, or effect the other way; inactive = flat fitted curve, though single readings scatter.
# Assay: Nrf2 qHTS screen for inhibitors; also: nearly all actives have a fitted effect of over 60% in size
# Details: A549 ARE-Fluc reporter, luciferase luminescence, 18-24 h; series mostly up to 46 µM; activity change, negative = inhibition: at the top concentration
# In short: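 Nrf2 function is reported as luminescence of an ARE-controlled luciferase in A549 cells. Compounds were tested at several concentrations, and a CellTiter-Fluor read on the same wells flagged cytotoxicity.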
# % is scaled to controls: 0 for no effect and ±100 for the full control effect; potency is read from the fitted curve at half-maximal effect.
SMILES,"activity change, negative = inhibition",Potency
C=CC[n+]1c(-c2ccc(C)cc2)csc1NNC(=O)Nc1ccccc1,–,18.4 µM (active)
Cc1ccc(-c2cc(C(F)(F)F)c(C#N)c(SCC(=O)Nc3ccccc3)n2)cc1,-4.07%,–
Cc1cc(N)n(-c2ccc(S(=O)(=O)N3CCCC3)cc2[N+](=O)[O-])n1,5.75%,–
CCOc1cccc2c1N[C@@H](c1ccc(C(=O)O)cc1)[C@H]1CC=C[C@@H]21,4.95%,–
O=c1[nH]c(N2CCN(Cc3ccc4c(c3)OCO4)CC2)nc2c1CCCC2,-8.11%,–
CC(=NNC(=O)c1ccncc1)c1ccc(Cl)c(Cl)c1,-1.76%,–
c1ccc(Cn2nnc3c(N4CCCCC4)ncnc32)cc1,4.62%,–
CCOc1ccccc1NC(=S)C(=C([O-])c1ccc2c(c1)OCCO2)[n+]1ccc(CC)cc1,4.22%,–
CCCCCCn1c(CN2CCCCC2)nc2c1c(=O)n(C)c(=O)n2C,5.48%,–
Cc1nc(SCCOc2ccc(Cl)cc2)[nH]c(=O)c1Cc1ccccc1,-1.25%,–
Cc1ccccc1OCc1ccc(-c2nc(C#N)c(N3CCCCC3)o2)o1,9.3%,–
CCOC(=O)N1CCN(C(=O)COc2ccc(Cl)cc2C)CC1,-6.92%,–
Cc1cccc(NC(=O)c2ccc(COc3ccccc3[N+](=O)[O-])o2)n1,-18.1%,–
CCOc1ccc(N2C(=O)CC(N(O)c3ccccc3)C2=O)cc1 (configuration not stated),10.4%,–
COc1cccc(C=CC(=O)C=CC=Cc2ccccc2)c1,-3.74%,–
Cc1ccc(-c2csc(NC(=O)c3cnccn3)n2)cc1C,15.5%,–
C=CCN1C=C(C(=O)c2ccccc2)C(=O)CC1,-4.83%,–
COc1ccc(Cl)cc1NC(=O)c1sc2nc3c(cc2c1N)CN(C)CC3,1.59%,–
CCOC(=O)/C(=N\Nc1ccccc1[N+](=O)[O-])c1csc(Nc2ccccc2)n1,–,20.6 µM (active)
COc1ccc(-c2cc(C(F)(F)F)n3nc(-c4ccccc4)cc3n2)cc1OC,-2.55%,–
CCn1c(O)c(N=NC(=O)c2cccc(S(=O)(=O)N3CCCCC3)c2)c2ccccc21,–,20.6 µM (active)
Cc1[nH]c(=O)c(C(=O)/C=C/c2ccccc2)c2c1CCCC2,–,20.6 µM (active)
Cc1ccc(C(=O)Nc2cc3c(cc2N2CCCC2)n(C)c(=O)c(=O)n3C)cc1,-16.1%,–
O=C(NCCc1ccco1)c1ccc(OCc2cn3ccccc3n2)cc1,23.3%,–

SMILES,"activity change, negative = inhibition",Potency
CSCCC(NS(=O)(=O)c1ccc(C)cc1)C(=O)N(C)CC(=O)Nc1ccccc1Br (configuration not stated),-2.63%,–
Cc1ccccc1C(=O)OC1OC(=O)C(Cl)=C1Nc1ccccc1 (configuration not stated),–,8.2 µM (active)
Cc1ccc(CN(C(=O)COc2ccc(Cl)cc2C)C2CCS(=O)(=O)C2)o1 (configuration not stated),10.4%,–
COc1ccc(CCN2CC(C(=O)OCC(=O)NCc3ccccc3Cl)CC2=O)cc1OC (configuration not stated),4.36%,–
O=[N+]([O-])c1ccc(S(=O)(=O)N2CCN(c3nc(-c4ccccc4)nc4ccccc34)CC2)cc1,-12.6%,–
CCCOc1ccc(Cc2c(O)nc(SC)[nH]c2=O)cc1C,3.9%,–
O=C(CCN1c2ccccc2Sc2ccccc21)Nc1ccccc1,-4.56%,–
NC(=O)C1(Nc2ccc(-c3ccccc3)cc2)CCCC1,8.22%,–
COc1ccc(-c2cn3c(n2)sc2cc(C(=O)Nc4ccc(F)cc4)ccc23)cc1,-5.23%,–
COC(=O)Cn1cc(C(=O)c2cccs2)c2ccccc21,-13.8%,–
COc1ccc(Br)cc1/C=N/Nc1ccc(S(=O)(=O)Nc2ccccc2C(=O)O)cc1[N+](=O)[O-],-5.1%,–
C/C(=N\NC(=O)Cc1ccc(Cl)cc1)c1ccccn1,–,3.26 µM (active)
Cc1c(NC(=O)Cc2ccccc2)cccc1-c1nc2cccnc2s1,7.43%,–
CCCOc1ccc(C(=O)Nc2ccc3oc(-c4cccc(Cl)c4Cl)nc3c2)cc1,–,5.8 µM (active)
COc1ccc(CC(=O)NC(C)CCc2ccccc2)cc1 (configuration not stated),-21.7%,–
COc1ccc(Cl)cc1NC(=O)CN(C)CC(=O)Nc1ccc2c(c1)OCO2,-16%,–
COc1ccccc1Nc1nc(N)nc(N)c1S(=O)(=O)c1ccccc1,1.76%,–
COc1ccc(CCNC(=O)c2ccccc2-c2ccccc2C(=O)O)cc1OC,-2.44%,–
O=C(c1ccccc1)N1CCN(C(=O)c2cc3nc(-c4ccccc4)cc(C(F)(F)F)n3n2)CC1,–,25.9 µM (active)
COc1ccc(Cl)cc1NC(=O)Cn1c(=O)c2ccccc2n2nncc12,-1.31%,–
CCOC(=O)CN/C=C(\C#N)c1ccc(F)cc1,0.372%,–
N#CC1=C(N)Oc2cc(N)ccc2C1c1ccccc1 (configuration not stated),-15.3%,–
COc1ccc(CSc2nnnn2-c2ccc(O)cc2)cc1F,–,14.6 µM (active)
